These results are taken from PubChem BioAssay (EPA / NIEHS).

Records with an inconclusive call do not appear. The source made the active and inactive calls. Rule for the calls, unless noted: active = hit-call score of the fitted dose curve at least 0.9, where 1 is the maximum; inactive = score below 0.9.

Test [1] can be described thus: CCTE_Shafer_MEA_dev_firing_rate_mean: CCTE's Neural Network Formation Assay for Mean Firing Rate, Shafer Lab (AID 2284031).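 For AC50: curve fitted for loss of firing so AC50 reflects decreased mean firing rate.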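 Note: AUC of well mean spike rate recorded on DIV 5 7 9 and 12.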 Summed up: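 Extracellular spike frequency, AUC over DIV 5–12 recordings, in rat cortical neuron MEA cultures dosed from plating; loss direction vs DMSO.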
Test [2] can be described thus: CCTE_Shafer_MEA_dev_active_electrodes_number: CCTE's Neural Network Formation Assay for Number of Active Electrodes, Shafer Lab (AID 2284040; active = hit-call score of the fitted dose curve at least 0.9, where 1 is the maximum;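 for AC50: potency for loss of active electrodes versus DMSO so lower counts are hits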). The essentials:
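Developing rat cortical networks on MEAs, exposed DIV 0–12. Value is the AUC of active-electrode counts (≥5 spikes/min) from days 5, 7, 9, 12, relative to DMSO.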

Test [3] is described as follows: CCTE_Shafer_MEA_dev_burst_rate: CCTE's Neural Network Formation Assay for Burst Rate, Shafer Lab (AID 2284042).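 For AC50: potency for loss of burst rate below DMSO control.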 The essentials: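 Developmental network assay measuring how 12-day exposure of rat cortical neuron cultures alters bursting on extracellular MEA recordings. Values are AUC of well-mean burst rate across four recording days, relative to DMSO vehicle.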
A short description of test [4]: CCTE_Shafer_MEA_acute_cross_correlation_HWHM: CCTE's Neural Acute Assay for Cross Correlation at Half Width at Half Maximum, Shafer Lab (AID 2284026).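 Note: spontaneous network firing of rat primary cortical neurons on multiwell microelectrode arrays; hits are a decrease in cross-correlogram half width relative to DMSO.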 The essentials: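 Primary cortex (rat), MEA, DIV 13/15; compound 0.03-40 uM; 40 min pre + 40 min post at 37 C; spike threshold 8x rms; wells need ≥10 active electrodes; endpoint = % change in cross-correlogram HWHM vs baseline, DMSO negative control.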

The nature of test [5]: CCTE_Shafer_MEA_acute_synchrony_index: CCTE's Neural Acute Assay for Synchrony, Shafer Lab (AID 2284027).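 Note: network synchrony index of spontaneous spiking in primary rat cortical neurons on MEAs; fitted for loss of signal so actives lower synchrony relative to DMSO.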 The essentials: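 Acute exposure of rat primary cortical neurons (DIV 13 or 15) at 0.03-40 uM. Synchrony index, 40 min before vs after, as % change relative to DMSO control.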
Test [6] addresses Estrogen receptor (Homo sapiens) (UniProt P03372). Put plainly: CCTE_Deisenroth_AIME_384WELL_LUC_Active: CCTE's 384-well Estrogen Receptor Transactivation Assay with AIME metabolic competence (ERTA luciferase; metabolism positive), Deisenroth Lab (AID 2284030; active = hit-call score of the fitted dose curve at least 0.9, where 1 is the maximum). Summed up:
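In this metabolism-positive format, a 2-hour exposure to alginate-immobilized rat S9 precedes a 24 hour luciferase transactivation readout in VM7Luc4E2 cells. Dosing spans 10 concentrations from 0.002 to 200 uM.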

The target is the same in test [7]. Put plainly: CCTE_Deisenroth_AIME_384WELL_LUC_Inactive: CCTE's 384-well Estrogen Receptor Transactivation Assay without AIME metabolic competence (ERTA luciferase; metabolism negative), Deisenroth Lab (AID 2284038; active = hit-call score of the fitted dose curve at least 0.9, where 1 is the maximum;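 note: VM7Luc4E2 breast cells given medium preincubated 2 h with S9-free microspheres; hits raise estrogen receptor luciferase signal so potencies reflect agonists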). The essentials: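 Metabolism-negative mode: AIME lids stamped in alginate-water, no hepatic S9. 2 h chemical incubation → medium onto VM7Luc4E2 ERTA, 24 h. Readout luciferase luminescence; gain-of-signal fit vs 17beta-estradiol. Conc. 0.002 - 200 uM.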

Test [8] is described as follows: CCTE_Deisenroth_AIME_384WELL_CTox_Inactive: Cytotoxicity Assessment (CTOX) in CCTE's 384-well Estrogen Receptor Transactivation Assay without AIME metabolic competence (metabolism negative), Deisenroth Lab (AID 2284039; active = hit-call score of the fitted dose curve at least 0.9, where 1 is the maximum;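 note: cell viability via live-cell protease substrate cleaved to fluorescent probe; cells exposed 24 h to medium preincubated 2 h with alginate-water beads without S9; loss of fluorescence signal means loss of viability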). Summed up: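 Fluorescence from a live-cell protease substrate, read after 24 h in VM7Luc4E2 cells, indicated viability. Test medium came from a 2 h AIME step without hepatic S9 (alginate-water microspheres); concentrations spanned 0.002 - 200 uM, single technical replicate per run.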

Test [9] addresses Estrogen receptor (Homo sapiens) (UniProt P03372). Put plainly: CCTE_Deisenroth_AIME_384WELL_LUC_Shift: CCTE's 384-well Estrogen Receptor Transactivation Assay with AIME metabolic competence data shift (ERTA luciferase; difference in metabolism positive and negative), Deisenroth Lab (AID 2284041).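 Note: shift is response with S9 minus without S9 so positive means metabolism raised ER signal.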 The essentials: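 Chemicals (0.002–200 uM, 10 points) pre-incubated 2 h with alginate-encapsulated induced male Sprague Dawley rat liver S9 or S9-free, then medium applied 24 h to VM7Luc4E2 cells; luciferase. Endpoint is per-concentration difference, S9-positive minus negative.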

The nature of test [10]: CCTE_Deisenroth_AIME_384WELL_CTox_Active: Cytotoxicity Assessment (CTOX) in CCTE's 384-well Estrogen Receptor Transactivation Assay with AIME metabolic competence (metabolism positive), Deisenroth Lab (AID 2284037; active = hit-call score of the fitted dose curve at least 0.9, where 1 is the maximum;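 note: chemicals first conditioned 2 h by alginate-bound induced rat liver S9 before cells; activity means signal loss indicating cell death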). The essentials: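 Chemicals pre-incubated 2 hours with alginate-immobilised phenobarbital/beta-naphthoflavone-induced male Sprague Dawley rat liver S9, then conditioned medium applied 24 hour to VM7Luc4E2 cells. Viability by fluorogenic protease substrate; 10-point series 0.002 - 200 uM.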

Chain of Estrogen receptor (Homo sapiens) (P03372 whole entry, looked up): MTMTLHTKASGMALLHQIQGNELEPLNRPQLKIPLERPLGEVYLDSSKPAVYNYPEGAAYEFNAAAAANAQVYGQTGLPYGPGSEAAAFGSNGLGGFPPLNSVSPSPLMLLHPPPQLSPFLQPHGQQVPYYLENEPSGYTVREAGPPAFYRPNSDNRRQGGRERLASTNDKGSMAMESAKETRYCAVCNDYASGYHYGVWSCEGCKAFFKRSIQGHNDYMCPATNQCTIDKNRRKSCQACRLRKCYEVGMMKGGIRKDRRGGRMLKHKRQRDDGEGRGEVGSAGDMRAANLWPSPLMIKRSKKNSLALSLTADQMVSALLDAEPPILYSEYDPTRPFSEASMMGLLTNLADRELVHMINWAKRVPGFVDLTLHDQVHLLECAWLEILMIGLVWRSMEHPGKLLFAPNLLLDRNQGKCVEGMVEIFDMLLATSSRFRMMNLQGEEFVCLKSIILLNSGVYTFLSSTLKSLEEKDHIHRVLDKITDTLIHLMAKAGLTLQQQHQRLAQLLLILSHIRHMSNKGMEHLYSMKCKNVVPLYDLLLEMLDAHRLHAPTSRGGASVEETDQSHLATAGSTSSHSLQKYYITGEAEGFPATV

For `O=S(=O)(OCC(F)F)C(F)(F)F`, the outcome in test [1], in test [2] and in test [3] was inactive.
For `FC(F)(F)C(F)(F)C(F)(F)C(F)(F)C(F)(F)C(F)(F)CC1CO1` (centres undefined), the call in [1] and in test [3] was inactive.
For the molecule `OCC(F)(F)C(F)(F)C(F)(F)C(F)F`, the call in test [1], in test [2] and in test [3] was inactive.
On to `CCCCC(CC)COP(=O)(O)OCC(CC)CCCC` (centres undefined), for which the outcome in test [4] and in [5] was inactive.
On to `O=C(O)C(F)(F)C(F)(F)C(F)(F)F`, for which the molecule was called inactive in test [1], in test [2] and in test [3].
As to `N=C(N)C(F)(F)C(F)(F)C(F)(F)C(F)(F)C(F)(F)C(F)(F)C(F)(F)F`, the molecule was classed as inactive in test [1], in test [2] and in [3].
Take `C=CC(=O)OCC(F)(F)C(F)(F)C(F)(F)C(F)(F)COC(=O)C=C`: the AC50 is 4.34 µM (active) in test [1], 4.2 µM (active) in [2] and 4.18 µM (active) in [3].
With `FC(F)(F)C(F)(F)CNCC(F)(F)C(F)(F)F`, the molecule was called inactive in test [1], in test [2] and in [3].
As to `O=P(O)(O)OCCC(F)(F)C(F)(F)C(F)(F)C(F)(F)C(F)(F)C(F)(F)F`, the result in test [1], in test [2] and in [3] was inactive.
In the case of `O=C(O)C=C(C(F)(F)F)C(F)(F)F`, the call in test [1], in test [2] and in test [3] was inactive.
As for `CNC(=S)NC`, the outcome in test [6], in test [7], in [8] and in [9] was inactive.
Consider `CCCCCCC(C)OC(=O)CCCCC(=O)OC(C)CCCCCC` (centres undefined), for which the result in test [6], in test [7], in [8] and in test [9] was inactive.
As for `CC/C=C\CCOC(C)=O`, the call in [6], in test [10], in test [8] and in [9] was inactive.
Regarding `FC(F)(F)C(F)(F)C(F)(F)C(F)(F)C(F)(F)CCI`, the molecule was classed as inactive in test [1] and in test [3]. Further, the concentration at half-maximal activity (AC50) in test [2] was 15 µM (active).
As to `OCC(F)(F)C(F)(F)C(F)(F)F`, the molecule was called inactive in [1], in [2] and in [3].
As to `O=C(O)C(F)(F)C(F)(F)C(F)F`, the call in test [1], in [2] and in test [3] was inactive.
For the molecule `OCCCC(F)(F)C(F)(F)C(F)(F)F`, the molecule was called inactive in test [1], in [2] and in test [3].
Regarding `CCCCCCOC(=O)c1ccccc1O`, the molecule was classed as inactive in test [4] and in test [5].

A word on the AC50: it is the concentration at which the activity in the assay is half-maximal.
